Screen size: about 340,000 compounds; about 2,000 (0.59%) were called active. No stated cut-off is given here; in the data, active means activation mostly above about 9.5% (no sharp cut-off); inactive means mostly below about 7.6%. The list comes from a sample in which actives are over-represented; it also holds similar structures and randomly drawn compounds.

This note sets out measurements from PubChem BioAssay AID504692 (The Scripps Research Institute Molecular Screening Center, 2011).

5-hydroxytryptamine receptor 5A (Homo sapiens), sequence (P47898 whole entry, looked up): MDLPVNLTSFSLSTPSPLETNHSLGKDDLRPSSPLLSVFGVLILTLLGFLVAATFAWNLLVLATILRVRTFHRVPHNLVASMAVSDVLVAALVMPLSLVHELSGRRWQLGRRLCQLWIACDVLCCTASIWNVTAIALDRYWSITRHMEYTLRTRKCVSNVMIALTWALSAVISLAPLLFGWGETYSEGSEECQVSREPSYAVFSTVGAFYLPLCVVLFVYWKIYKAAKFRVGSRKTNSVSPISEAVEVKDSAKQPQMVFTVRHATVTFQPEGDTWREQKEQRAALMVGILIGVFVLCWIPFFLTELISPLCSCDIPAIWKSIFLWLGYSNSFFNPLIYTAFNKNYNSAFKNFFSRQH

The assay addresses 5-hydroxytryptamine receptor 5A (Homo sapiens) (UniProt P47898). As to the kind of experiment: HTR5A agonists in luminescence cell assay, primary screen, counter-screen for OPRM1-OPRD1 heterodimer agonist project, full-deck HTS (AID 504692).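 Further: 0% = cells with vehicle only and 100% = reference agonist.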 Conditions: cell-based, at 9.3 µM, active compounds read high. A general note: The purpose of a counterscreen is to sort out artefacts and off-target activity.
For `OCC1(CO)CC2(C1)CC(CO)(CO)C2`, the activation was -2.41% (inactive). For the compound `Cc1c(C(=O)OCC(=O)N2CCCC2=O)oc2ccccc12`, the activation was 17.4% (active). As for `COc1ccc(S(=O)(=O)Nc2cc(C)on2)cc1NC(C)=O`, the figure is 1.04% (inactive); as for `O=C(NCc1cccs1)c1cc(-c2ccccn2)nc2ccc(Br)cc12`, 12.8% (active); as for `O=C(CCc1c[nH]c2ccccc12)NCCOc1ccccc1`, 0.78% (inactive). Consider `CCOC(=O)CC(=O)CSc1nc(-c2ccccc2)cc(-c2ccc(Cl)cc2)c1C#N`, for which the activation was 10.7% (active).

`N#Cc1ccc(/C=C2\CCn3c2nc2cc(C(=O)O)ccc2c3=O)cc1`: the activation is -2.04% (inactive). As for `COc1ccc(C(CCN(Cc2ccc(OC)c(OC)c2)C(=O)CCl)c2ccccc2)cc1` (stereo not drawn), the figure is 44.4% (active). Consider `Cc1ccc(S(=O)(=O)N(CC(=O)NCCSC2CCCCC2)c2ccccc2F)cc1`, for which the activation is 2.64% (inactive). Consider `Cc1cc(C)c(C)c(S(=O)(=O)Nc2cccnc2)c1C`, for which the activation is 13.8% (active). The result for `CC1Cc2ccccc2N1S(=O)(=O)c1cccc(C(=O)NCC(c2ccco2)N2CCCC2)c1` (stereo not drawn) reads 2.58% (inactive); that for `Cc1cccc(N2Cc3ccccc3C2=NC(=O)c2ccc(Cl)nc2)c1`, 2.14% (inactive). As for `COc1ccc2c(c1)SC(C)CC2=O` (stereo not drawn), the figure is 10.6% (active). The result for `Cc1ccc(-n2c(=O)cc(N3CCN(Cc4ccccc4)CC3)[nH]c2=O)cc1` reads 7.71% (inactive); that for `Cc1ccc2nc(-c3ccc(SCC(=O)Nc4cc(C)on4)nc3)[nH]c2c1`, -0.96% (inactive).

As to `NC(=O)C1(C(N)=O)OC1c1ccc(Cl)cc1Cl` (stereo not drawn), the activation was 3.12% (inactive).

Consider `NNC(=O)c1ccc(COCC(F)(F)C(F)F)cc1`, for which the activation is 8.26% (inactive).

Take `COc1ccc(OC)c(C2C3=C(N=c4s/c(=C\c5cccc(O)c5)c(=O)n42)c2ccccc2CC3)c1` (stereo not drawn): the activation is 13.5% (active). As for `COc1ccc(C(=O)NCc2ccc(Cl)cc2)cc1S(=O)(=O)N1CCCC1`, the figure is -0.47% (inactive); as for `COc1ccc(Nc2cc(=O)oc3ccccc23)cc1`, 2.95% (inactive); as for `O=C(CCl)NNc1cccc(Cl)n1`, -8.59% (inactive). The result for `Cc1ccc(C)c(N2CCN(S(=O)(=O)c3ccc4c(c3)oc(=O)n4C)CC2)c1` reads 0.11% (inactive); that for `CCc1cc2c(N3CCN(c4nnc(CC)s4)CC3)ncnc2s1`, 10.4% (active); that for `Brc1ccc(-c2nn[nH]n2)cc1`, 8.54% (inactive).

`O=C(CCN1CCCCC1)N=Nc1c(O)[nH]c2ccccc12`: the activation was -0.47% (inactive). Turning to `CCOC(=O)[C@H]1CCC[C@@H](NS(=O)(=O)c2ccc(NC(C)=O)cc2)C1`, the activation was 12.5% (active). On to `O=C(NCCCO)c1cc2c([nH]c3ccccc32)c(-c2ccc(F)cc2)n1`, for which the activation is 1.16% (inactive).

As for `O=C(COC(=O)c1cccnc1Cl)NC(=O)NC1CCCCC1`, the activation is -1.43% (inactive). The result for `Cc1ccc(S(=O)(=O)Nc2nc(CN3CCOCC3)nc3sc(C)c(C)c23)cc1` reads 7.7% (inactive). As for `COc1ccc2c(c1)C(=O)CC(c1ccccc1)O2` (stereo not drawn), the figure is -1.73% (inactive); as for `Cc1ccn2c(c1)nc(=O)c1cc(S(=O)(=O)N3CCC(C)CC3)ccc12`, 0.6% (inactive); as for `Nc1ccc(C(=O)N2CCN(S(=O)(=O)c3ccc(Cl)cc3)CC2)cc1[N+](=O)[O-]`, -1.02% (inactive). As for `O=S(=O)(Nc1ccccc1)c1ccc(NS(=O)(=O)c2cccs2)cc1`, the activation was 9.34% (active).

Regarding `Cn1c(CCC(=O)Nc2ccccc2F)nnc1SCC(=O)Nc1ccccc1Cl`, the activation was -0.17% (inactive).

`Cc1ccc(CN2CCN(Cc3ccc(OCCO)cc3)CC2CCO)o1` (stereo not drawn): the activation was 15% (active). Turning to `O=C(COc1ccccc1F)Nc1nc(-c2ccccn2)cs1`, the activation was -1.27% (inactive).

In the case of `O=C(O[C@H]1[C@H](Cc2ccccc2)NS(=O)(=O)[C@H]2C[C@@H]3C=C[C@]12O3)c1ccc([N+](=O)[O-])cc1`, the activation is -6.9% (inactive).

As to `C[C@H]1[C@H]2c3nc4ccccc4n3C[C@H]1ON2C1CCCCC1`, the activation was 1.56% (inactive). For `COc1ccc(-c2ccc3c(c2)[C@@H]2C[C@H](N(C)S(=O)(=O)c4ccccc4)[C@H]([C@H](C)O)C(=O)N2CC3)cc1`, the activation was 2.65% (inactive). The result for `Cc1ccc2c(c1)C(c1ccccc1)N(C(=O)c1ccc(F)cc1)CC(=O)N2` (stereo not drawn) reads -1.42% (inactive); that for `Cc1cc(-c2ccc(C)c(S(=O)(=O)NCCCN(Cc3ccccc3)C(C)C)c2)on1`, -3.67% (inactive); that for `COc1cc2c(cc1OC)C1C(=O)c3cc(OS(C)(=O)=O)c(OC)cc3C1N(C)C2=O` (stereo not drawn), -2.76% (inactive).

Take `CN(CC(=O)Nc1ccc(S(=O)(=O)N2CCCC2)cc1)Cc1ccc(Cl)c(Cl)c1`: the activation is -1.38% (inactive).

As for `O=C(Nc1ccc(Cl)cn1)c1ccc2c(c1)OCCO2`, the activation was 1.65% (inactive).

Consider `O=C(COC(=O)c1n[nH]c2ccccc12)Nc1ccccc1Br`, for which the activation was -1.79% (inactive). For the compound `CN(CC(=O)Nc1ccccc1Cl)C(=O)COc1cccc2c1OC(C)(C)C2`, the activation was 2.73% (inactive). As to `COc1ccc(NC(=O)CN2C(=O)CSC2=O)cc1`, the activation was -1% (inactive). In the case of `COc1c(O)cc2oc(-c3ccc(O)c(O)c3)cc(=O)c2c1O`, the activation was -1.01% (inactive). In the case of `COc1ccc(S(=O)(=O)Nc2cccnc2)c(Cl)c1Cl`, the activation is -1.41% (inactive). The result for `OC(COCCC12CC3CC(CC(C3)C1)C2)CN1CCCCC1` (stereo not drawn) reads 3.12% (inactive). As to `NS(=O)(=O)c1ccc(CNC(=S)NC(=O)c2ccco2)cc1`, the activation is -0.69% (inactive).

As for `CCc1ccccc1N1C(=O)C2C3CC(=O)C(c4ccccc43)C2C1=O` (stereo not drawn), the activation was 10.2% (active).

As for `CCOc1cc(/C=C2/N=C(c3ccc(C(C)(C)C)cc3)OC2=O)cc(Cl)c1OS(C)(=O)=O`, the activation is 13.3% (active).

For the compound `CCc1nn(CCCC(=O)Nc2ccc(C)cc2C)c(=O)c2cc3occc3n12`, the activation is 0.19% (inactive). With `CC(C)CNC(=O)c1cc(-c2ccc(Br)cc2)on1`, the activation is 5.27% (inactive). The result for `O=C(NCCS(=O)(=O)NCc1ccc(F)cc1)c1ccccc1` reads -3.96% (inactive); that for `COc1ccc(C(=O)NC(C)CCc2ccccc2)c(OC)c1` (stereo not drawn), 3.2% (inactive); that for `COc1ccc2[nH]cc(CCN3C(=O)c4ccc(C(=O)O)cc4C3=O)c2c1`, 27% (active).

As to `O=C1CCCc2nn(-c3ccccc3)nc21`, the activation is -0.59% (inactive). Regarding `COc1ccccc1N(C)S(=O)(=O)c1ccc(C(=O)NC2CCCCCC2)cc1`, the activation is 2.54% (inactive). For the compound `O=C(C1CCCO1)N1CCN(S(=O)(=O)c2ccc(Br)cc2)CC1` (stereo not drawn), the activation was 1.59% (inactive). The result for `Cc1ccc(SCCC(=O)Nc2cc(C)on2)cc1` reads -4.61% (inactive). `Cn1c(=O)[nH]c(=O)c2c1nc(N(CCO)Cc1ccccc1)n2Cc1ccccc1Cl`: the activation is -3.62% (inactive).

`CCN(C(=O)CSc1nnc(-c2ccncc2)o1)c1ccccc1`: the activation is -1.64% (inactive). `CCOC(=O)C1CCCN(S(=O)(=O)c2ccc(-n3cnnn3)c(C)c2)C1` (stereo not drawn): the activation is 1.69% (inactive). In the case of `O=C(c1cccc([N+](=O)[O-])c1)N1CCN(Cc2ccccc2)CC1`, the activation was 5.31% (inactive). `Cc1ccc(C)c(Cn2nnc3c(=O)[nH]c(C(=O)Nc4ccc(F)cc4)nc32)c1`: the activation is -2.89% (inactive). As for `COc1ccccc1C(=O)Nc1cccc(C(=O)N2CCOCC2)c1`, the figure is 3.58% (inactive). As for `COc1cccc(OCC(=O)Nc2ccccc2C(N)=O)c1`, the figure is 18.3% (active). As for `CC(=O)Nc1ccc(S(=O)(=O)NC2Cc3ccccc3C2)cc1`, the figure is 4.91% (inactive).

As for `CCOC(=O)N1CCC(Nc2c(NCCCN3CCN(c4ccc(OC)cc4)CC3)c(=O)c2=O)CC1`, the activation is -0.13% (inactive). As for `Cc1ccc(C(=O)NC2CCN(C(=O)Nc3ccc(F)cc3)CC2)cc1`, the figure is 4.38% (inactive); as for `Cc1nn(Cc2ccc(Cl)cc2)c(Cl)c1/C=N/NC(=O)c1cccnc1`, 4.12% (inactive). The result for `CC(C)(C)C(=O)NC(NC(=S)Nc1ccc(S(N)(=O)=O)cc1)C(Cl)(Cl)Cl` (stereo not drawn) reads 3.71% (inactive); that for `Cc1ccc(/C=N/NC(=O)C(NC(=O)c2ccccc2)c2n[nH]c(=O)c3ccccc23)cc1` (stereo not drawn), 3% (inactive). The result for `NC(=O)c1ccc(N2CCOCC2)nc1` reads 5.3% (inactive). `CCOc1cc(N2CCOCC2)c(OCC)cc1NC(=O)c1cc(C)nc2ccccc12`: the activation is 14.2% (active). On to `Cc1cccc(CCNS(=O)(=O)c2ccc3c(c2)NC(=O)CO3)c1`, for which the activation was -0.45% (inactive). As for `CC(NC(=O)c1cc(-c2ccccc2)on1)c1ccccc1` (stereo not drawn), the figure is 18.9% (active); as for `O=C(c1ccc(OC2CCN(C(=O)c3cccnc3)CC2)cc1)N1CCCCCC1`, 2.41% (inactive); as for `CCOc1ccc(NC(=O)CSc2nncn2C)cc1`, 2.03% (inactive). Regarding `CN(CC(=O)NCc1ccc(Cl)cc1)S(=O)(=O)c1cccs1`, the activation was 1.02% (inactive).

With `CCCOc1ccc(/C=N/NC(=O)C2CC2)c(OCCC)c1`, the activation is 4.85% (inactive). On to `COC(=O)c1c(CCl)noc1C(=O)NC(C)C`, for which the activation is 2.61% (inactive). As for `CC(C)CNS(=O)(=O)c1ccc(CCC(=O)NCc2ccc(Cl)cc2)cc1`, the activation is 0.62% (inactive). Consider `COC(=O)c1cc(C)sc1NC(=O)CC1Nc2ccccc2NC1=O` (stereo not drawn), for which the activation was 2.14% (inactive).

With `COc1c(N2CCN(C(=S)Nc3ccccc3F)C(C)C2)c(F)cc2c(=O)c(C(=O)O)cn(C3CC3)c12` (stereo not drawn), the activation was -0.11% (inactive). With `CCOc1ccc(CCNC(=O)CCc2nnc3ccc(N4CCCC4)nn23)cc1OCC`, the activation is -0.94% (inactive). As to `COc1cccc(OC)c1C(=O)N1CCN(Cc2cccnc2)CC1`, the activation was 3.95% (inactive).

For `CCC1(C)NC(=O)N(CC(=O)N2CCN(c3cccc(Cl)c3)CC2)C1=O` (stereo not drawn), the activation was 0.94% (inactive). The result for `OCCC1CN(Cc2cccn2-c2nccs2)CCN1CCc1ccccc1` (stereo not drawn) reads 0.07% (inactive); that for `Cc1ccc(-c2csc(SCC(=O)Nc3cc(C)on3)n2)cc1`, 14.7% (active). As for `O=C(NCc1ccccc1)C(=O)NCC1OCCN1S(=O)(=O)c1ccc(Br)cc1` (stereo not drawn), the figure is 5.82% (inactive).
